# Most compounds without a hit are left out; they make up all but 21% or so of the library.
# DT40 TDP1 CPT = DT40-hTDP1 cell growth loss with CPT; Potency, µM (top dose mostly 46.2 µM), without a hit: at the top dose activity change, negative = growth inhibition, usual class: inhibitors; hit rate 12% among 420,000; chicken DT40 Tdp1-/-;hTDP1 cells + 20 nM CPT, ATP luminescence, 48 h; also: potency is read from the fitted curve at half-maximal effect; % is scaled to controls: 0 for no effect and ±100 for the full control effect; nearly all actives have a fitted effect of over 55% in size
#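 Chicken DT40 Tdp1-/- cells complemented with human TDP1, 400 cells/well, exposed to compounds plus 20 nM camptothecin for at least 48 h at 37 C; viability read as ATP content by CellTiter-Glo luminescence.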
# ClpP mod = qHTS Assay for Activators of ClpP. ATP-dependent Clp protease proteolytic subunit (Bacillus subtilis (strain 168)), P80244. purified B. subtilis ClpP, FRET peptide cleavage, 20 min. AID 651965, 2013. hit rate 1.9% among 340,000. Potency, µM (top dose mostly 57.5 µM), inactives show at the highest dose activity change, negative = active; active = well fitted falling curve with a large enough effect; inconclusive = small, poorly fitted or top-dose-only effect; inactive = no such curve, though single readings can be large or run the other way; also: potency is read from the fitted curve at half-maximal effect; the source files actives as falling curves though it sought activators and does not explain the sign; nearly all actives have a fitted effect of over 65% in size
# Target sequence (P80244 whole entry, looked up): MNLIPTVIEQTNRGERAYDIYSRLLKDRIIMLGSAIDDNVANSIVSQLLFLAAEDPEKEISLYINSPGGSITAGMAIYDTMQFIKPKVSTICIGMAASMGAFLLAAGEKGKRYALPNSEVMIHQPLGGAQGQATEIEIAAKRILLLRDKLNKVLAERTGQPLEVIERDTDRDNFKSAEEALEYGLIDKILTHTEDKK
#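 Purified B. subtilis ClpP, 10 microg/mL final in Tris/HCl pH8 with KCl, BSA, glycerol and Tween-20, cleaved an Abz/nitrotyrosine-quenched decapeptide. Fluorescence (ex 320, em 430) was read at 0 and 20 min at room temperature. Delta was normalized to 5.8 microM ADEP and DMSO/no-enzyme controls.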
# D3 ag = agonists of human D3 dopamine receptor; P35462; D3R DiscoveRx beta-arrestin cells, luminescence, 90 min; AID 652048; hit rate 0.58% among 410,000; max activation, %; in the data active = max activation above about 30%; also: 0% is about no effect
# Target sequence (P35462 whole entry, looked up): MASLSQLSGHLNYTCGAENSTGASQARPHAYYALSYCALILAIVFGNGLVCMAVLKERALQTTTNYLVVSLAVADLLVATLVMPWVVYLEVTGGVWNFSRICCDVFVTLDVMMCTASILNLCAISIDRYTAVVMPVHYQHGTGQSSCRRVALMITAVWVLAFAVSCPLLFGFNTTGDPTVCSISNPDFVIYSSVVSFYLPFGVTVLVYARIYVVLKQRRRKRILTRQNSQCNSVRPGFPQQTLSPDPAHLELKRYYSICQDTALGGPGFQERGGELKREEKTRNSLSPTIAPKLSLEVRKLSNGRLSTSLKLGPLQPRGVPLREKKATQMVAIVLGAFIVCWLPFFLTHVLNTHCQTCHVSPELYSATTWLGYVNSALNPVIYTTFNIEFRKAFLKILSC
#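 Agonist mode: compounds and dopamine controls were applied to plated cells for 90 min at 37 degrees C after an overnight attachment at 1500 cells/well. Luminescent read-out followed 30 - 60 minutes at room temperature with DiscoveRx detection reagent.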
# TDP1 cell noCPT = qHTS for Inhibitors of human tyrosyl-DNA phosphodiesterase 1 (TDP1): qHTS in cells in absence of CPT; DT40 Tdp1-/- hTDP1 cells, no CPT, ATP luminescence, 48 h; Potency, µM (doses to about 46.2 µM), for inactives: at the top dose activity change, negative = growth inhibition, hits mostly inhibitors; hit rate 15% among 420,000; also: potency is read from the fitted curve at half-maximal effect; % is scaled to controls: 0 for no effect and ±100 for the full control effect; nearly all actives have a fitted effect of over 55% in size
#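 A cellular qHTS used chicken DT40 cells lacking endogenous Tdp1 but carrying stably transfected human TDP1. Compounds were applied without camptothecin, and cell growth kinetics were judged by ATP-dependent luminescence after ≥48 hr.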
# IL1B secr inh = blocks inflammasome-driven IL-1 beta release. AID 743279. THP-1 LPS/ATP IL-1B secretion, AlphaLISA, 16 h; stronger effect = lower value. hit rate 4.7% among 360,000. activity change, % at 57.5 µM; in the data active = activity change below about -50%; inconclusive = mostly about -30% to -49%; also: % is scaled to controls: 0 for no effect and ±100 for the full control effect
#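 Secreted IL-1B measured by AlphaLISA bead assay after 16 h compound exposure of THP-1 cells; compounds (final up to 57.5 uM) added 1 h before LPS (250 ng/mL) and ATP (1.25 mM) stimulation; lower signal means less secretion.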
# D3 antag = D3 dopamine receptor (human) antagonism. AID 652054. max response, negative = inhibition, %. hit rate 2.5% among 360,000. D3R cells, DiscoveRx beta-arrestin luminescence, antagonist mode; stronger effect = lower value. P35462; in the data active = max response below about -50%; inconclusive = no clear call, values can overlap the other calls; also: % is scaled to controls: 0 for no effect and ±100 for the full control effect
#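 Cells plated overnight at 1500 cells/well, then exposed to library compounds with dopamine controls for 90 minutes at 37 degrees C. DiscoveRx reagent added for 30–60 minutes at room temperature; luminescence read, quantitative HTS format.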
# * = called active by the depositor; ? = inconclusive; . = no result given; [ ] = dose if it differs, or a comment. Unless noted, calls follow the shape of the dose curve; as a rule, active = well fitted inhibition curve with a large enough effect; inconclusive = small, poorly fitted or top-dose-only effect; inactive = flat fitted curve, though single readings scatter.
SMILES,DT40 TDP1 CPT,ClpP mod,D3 ag,TDP1 cell noCPT,IL1B secr inh,D3 antag
COc1ccc(C2C(C#N)=C(N)Oc3cc(C)n(Cc4ccncc4)c(=O)c32)cc1 (stereo not drawn),4.61µM*,-5.3%,6.0,2.06µM*,-9.3,-5.2
CNC(=O)[C@@]1(Cc2ccccc2)C=C[C@@H](C)N1C(=O)OC,0.5%,-0.6%,-13.4,-10.8%,18.2,?
CC(=O)c1c(O)cc(C)n(Nc2nc(C)cc(C)n2)c1=O,18.4µM*,-0.4%,-7.2,?,84.5,-29.2
O=C1NC[C@@H](c2ccccc2)OC(=O)[C@H](Cc2ccc(F)cc2)C/C=C\C[C@H]1CC(=O)N(CCO)Cc1ccccc1,20.6µM*,-0.2%,7.0,16.4µM*,?,-6.7
CCOc1cc(/C=N\NC(=O)c2ccc(C)nc2)ccc1OC(=O)c1ccc(F)cc1,-27.3%,.,-1.2,?,2.0,20.3
CC1=CC(=C(C#N)C#N)C=C(C)N1Cc1ccccc1,24.4%,.,3.8,-16.8%,21.5,13.3
CCn1cc(S(=O)(=O)c2cccc(Cl)c2)c(=O)c2cc(F)c(N3CCN(C)CC3)cc21,?,-12.7%,2.6,?,.,.
Cc1ccc2nc(-c3c[nH]c4ccccc34)c(Nc3ccccc3)n2c1,16.4µM*,4.6%,-0.8,?,.,.
N#C/C(=C\c1cccnc1)c1ccccc1[N+](=O)[O-],-3.5%,.,-4.1,?,-91.8*,?
COc1ccc(-c2ccc(CN3C(C(C)C)C(=O)N(Cc4cn(CCC5OCCO5)nn4)CCS3(=O)=O)cc2)cc1OC (stereo not drawn),-36.3%,-1.7%,1.2,-9.4%,-3.1,-14.2
CN(C(=O)c1cccs1)c1ccc(OCC(=O)Nc2ccc(C(=O)O)cc2)cc1,-17.6%,-2.5%,3.3,1.4%,0.0,4.9
COc1ccc(/C=C/CN2CCC(n3nccc3NC(=O)C3CC3)CC2)cc1,-29.6%,-1.5%,1.4,12.6%,-5.9,-6.0
COc1ccc(C(NC(=O)C2CCCCC2)c2c(O)ccc3ccccc23)cc1 (stereo not drawn),?,25.1µM*,-3.2,18.4µM*,-19.0,8.6
COCCCNC(=S)N1CCN(c2nc(-c3ccc(F)cc3)cs2)CC1,?,-0.1%,6.6,?,?,28.7
CCOCCCNC(=O)N[C@H](C(=O)OC)C(C)CC (stereo partly drawn),1.2%,-4.5%,2.6,-0.6%,16.3,1.0
CCCCn1c(N)c(N(CCOC)C(=O)COC(=O)COc2c(C)cc(C)cc2C)c(=O)[nH]c1=O,2.4%,0.6%,2.2,-4.4%,4.5,-16.2
Cc1cc(C)n(C(=O)Cn2nc([N+](=O)[O-])c(Br)c2C)n1,1.5%,0.3%,-10.3,1.5%,-5.4,2.1
Cc1ccc(CNC(=O)c2ccccc2NS(C)(=O)=O)cc1,-3.0%,28.2µM*,-5.7,-22.7%,0.0,6.3
Cc1ccc(C)c(Cn2c3ccccc3c3cnn(CC(=O)NCCc4ccccc4)c(=O)c32)c1,?,-17.9%,-4.4,-21.4%,.,.
CCc1cccc(NC(=O)c2nnn(Cc3ccc(SC)cc3)c2N)c1,-1.7%,151.6%,-17.7,-1.8%,.,.
Cc1cc(NC(=O)C2CCCC2)nc2c1c(=O)oc1ccccc12,?,-8.3%,-2.6,18.4µM*,18.1,45.0
COc1ccccc1C(=O)N(Cc1ccccc1)c1ccc(C)cc1,14.6µM*,0.8%,-8.0,?,?,15.7
CCOc1ccc(C2C(C#N)=C(N)Oc3cc(C)n(Cc4ccco4)c(=O)c32)cc1OC (stereo not drawn),-12.9%,2.0%,2.7,-5.1%,-21.4,-52.6*
Cc1cccc(N2C(=O)N(CC(=O)C(C)(C)C)c3ccccc3S2(=O)=O)c1C,14.6µM*,-0.8%,0.0,13µM*,.,.
CCCOC1CCCN(C(=O)c2cc(COc3c(F)cccc3F)on2)C1 (stereo not drawn),?,-0.6%,2.3,?,6.9,12.7
SMILES,DT40 TDP1 CPT,ClpP mod,D3 ag,TDP1 cell noCPT,IL1B secr inh,D3 antag
CCOc1ccc(C(=O)NC2CCN(C(=O)Nc3ccc(F)cc3)CC2)cc1,11.4%,.,8.3,-11.6%,5.1,15.4
COc1cc(C(O)c2nc(-c3cccc4cccnc34)cs2)ccc1F (stereo not drawn),?,-27.6%,13.9,?,0.0,4.5
Cc1ccc(NC(=O)NC(=O)CN2C(=O)NC3(CCCCCCC3)C2=O)c(C)c1,-24.7%,0.4%,10.8,-15.3%,-1.6,-9.2
Cc1cccc2c(N3CCCC3)nc(CNS(=O)(=O)c3ccccc3Cl)nc12,-13.5%[9.04 µM],.,.,-29.0%,.,.
Cc1ccc(-n2ncc3c2CCCC3NC(=O)CSc2ccccn2)cc1C (stereo not drawn),?,0.4%,-2.8,?,0.0,-5.8
CC(=O)Nc1ccc(OCC(O)CN2CCN(c3ccc(Cl)cc3)CC2)cc1 (stereo not drawn),-25.4%,-0.6%,2.7,?,17.2,-72.0*
CCOc1ccc(S(=O)(=O)Nc2cccc(N(C)S(C)(=O)=O)c2)cc1,23.1µM*,1.4%,4.6,11.6µM*,0.0,48.1
C[n+]1ccc(/C=C/c2ccc(C=S)cc2)c2ccccc21,3.98µM*,2.6%,.,3.16µM*,.,.
COc1ccc(CCN2CC(C(=O)NCc3ccon3)CCC2=O)cc1 (stereo not drawn),-2.8%,0.4%,-10.0,-0.9%,17.8,-15.3
CCc1nc2ccc(C(=O)NC3CCN(Cc4ccccc4)CC3)cn2c1N(C)Cc1ccc(N(C)C)cc1,?,-3.7%,-22.4,?,-0.5,-62.9*
Cc1ccc(C(=O)NCCn2ccc3ccccc32)cc1[N+](=O)[O-],13µM*,-0.2%,5.6,8.2µM*,?,4.1
CCCCCCCN1CCN=C1N(C)C,?,0.3%,-2.5,16.4µM*,-2.5,9.5
COc1ccccc1N1CCN(CC(O)COc2c(OC)cccc2OC)CC1 (stereo not drawn),16.4µM*,0.3%,-6.7,?,32.8,-98.8*
O=C(Cc1ccccc1)Nc1ccc(NC(=O)c2ccco2)cc1,2.6%,.,-13.0,-23.9%,?,-6.4
COc1ccc(C2/C=C\CN(S(=O)(=O)c3cccc4cccnc34)CC(=O)N2Cc2ccc(F)cc2)cc1 (stereo not drawn),?,0.0%,-6.6,?,0.2,30.8
COc1cccc(CN2CCc3nc(Nc4ccc5c(c4)OCCO5)ncc3C2)c1,?,-1.8%,18.8,?,.,.
CCC[C@@H](O)c1cc2cc(OC)c(OC)cc2c(=O)o1,?,?,-3.8,?,-14.0,0.0

# Assay outcomes as filed in PubChem BioAssay.
